Of roughly 7,900 targets only a part is listed; those with a hit were picked by preference. About 0.6% of all pairs of compound and target were hits. A number with no mark means an inactive call.
What was measured:
Experiment in all cases: log2 fold change, soluble protein after heating vs DMSO (PISA); higher = thermal stabilisation; K562 cells, 10 uM, 30 min; active = over 0.2 and 3.5 SD of the protein, either way, in both replicates (recomputed)
[1] = compound: CC[C@@H]1C(=O)N(C)c2cnc(Nc3ccc(C(=O)NC4CCN(C)CC4)cc3OC)nc2N1C1CCCC1
Outline: (§1)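 Soluble protein was defined as the supernatant after 21,000xg for 90 min. It came from K562 cells at 2×10^6 cells/mL given 10 μM compound for 30 min, heated in aliquots for 3 min across 48°C-58°C, pooled, and extracted in PBS with 0.5% NP-40 at 4°C, and was quantified by TMTpro 16plex LC-MS/MS with equalised channel sums. Thermal stability against control samples, from duplicates, is reported as log2 fold change.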

volasertib = compound: CC[C@@H]1C(=O)N(C)c2cnc(Nc3ccc(C(=O)N[C@H]4CC[C@H](N5CCN(CC6CC6)CC5)CC4)cc3OC)nc2N1C(C)C [volasertib]
Outline: as §1

[2] = compound: CC[C@H](C)N1C=C(C2=C(C=C(C=C21)C3=CN=C(C=C3)N4CCNCC4)C(=O)NCC5=C(C=C(NC5=O)C)C)C
Outline: as §1

epoxomicin = compound: CC[C@H](C)[C@@H](C(=O)N[C@@H]([C@@H](C)O)C(=O)N[C@@H](CC(C)C)C(=O)[C@]1(CO1)C)NC(=O)[C@H]([C@@H](C)CC)N(C)C(=O)C [epoxomicin]
Outline: as §1

[3] = compound: CCn1c(C(=O)N(C2CC2)C2CC2)cc2c3c(ncn3C)c(Nc3cc(C)n(C)n3)nc21
Outline: as §1

[4] = compound: CCn1cc(-c2ccnc3[nH]c(-c4cccc(CN(C)C)c4)cc23)c(-c2ccc(NC(=O)N(C)C)cc2)n1
Outline: as §1

[5] = compound: CN(C)CC(=O)Nc1ccc2[nH]c(=O)c3ccccc3c2c1
Outline: as §1

rosiglitazone = compound: CN(CCOC1=CC=C(C=C1)C[C@H]2C(=O)NC(=O)S2)C3=CC=CC=N3 (racemic) [rosiglitazone]
Outline: as §1

[6] = compound: CN1C2=C(C3=C1C(=O)N(N=C3)CC4=CC(=CC=C4)N)SC(=C2)S(=O)C
Outline: as §1

[7] = compound: CN1CCC(CNc2ccc3ncc(-c4cccc(OC(F)(F)F)c4)n3n2)CC1
Outline: as §1

saracatinib = compound: CN1CCN(CCOc2cc(OC3CCOCC3)c3c(Nc4c(Cl)ccc5c4OCO5)ncnc3c2)CC1 [saracatinib]
Outline: as §1

sotrastaurin = compound: CN1CCN(c2nc(C3=C(c4c[nH]c5ccccc45)C(=O)NC3=O)c3ccccc3n2)CC1 [sotrastaurin]
Outline: as §1

alvocidib = compound: CN1CC[C@H](c2c(O)cc(O)c3c(=O)cc(-c4ccccc4Cl)oc23)[C@H](O)C1 [alvocidib]
Outline: as §1

Tubastatin A = compound: CN1CCc2c(c3ccccc3n2Cc2ccc(C(=O)NO)cc2)C1 [Tubastatin A]
Outline: as §1

[8] = compound: CNC(=O)C1=CC=CC=C1NC2=NC(=NC=C2Cl)NC3=C(C=C(C=C3)N4CCOCC4)OC
Outline: as §1

defactinib = compound: CNC(=O)c1ccc(Nc2ncc(C(F)(F)F)c(NCc3nccnc3N(C)S(C)(=O)=O)n2)cc1 [defactinib]
Outline: as §1

rucaparib = compound: CNCc1ccc(-c2[nH]c3cc(F)cc4c3c2CCNC4=O)cc1 [rucaparib]
Outline: as §1

[9] = compound: CNc1nc(-c2ccc3c(N)n[nH]c3c2)cc(N2C[C@@H](C(=O)NC3CCCCC3)CC[C@H]2C)n1
Outline: as §1

encorafenib = compound: COC(=O)N[C@@H](C)CNc1nccc(-c2cn(C(C)C)nc2-c2cc(Cl)cc(NS(C)(=O)=O)c2F)n1 [encorafenib]
Outline: as §1

[10] = compound: COC(=O)[C@H](CCSC)NC(=O)C1=C(C=C(C=C1)NC[C@H](CS)N)C2=CC=CC=C2
Outline: as §1

Chain of UniProt Q00688 (Q00688 whole entry, looked up): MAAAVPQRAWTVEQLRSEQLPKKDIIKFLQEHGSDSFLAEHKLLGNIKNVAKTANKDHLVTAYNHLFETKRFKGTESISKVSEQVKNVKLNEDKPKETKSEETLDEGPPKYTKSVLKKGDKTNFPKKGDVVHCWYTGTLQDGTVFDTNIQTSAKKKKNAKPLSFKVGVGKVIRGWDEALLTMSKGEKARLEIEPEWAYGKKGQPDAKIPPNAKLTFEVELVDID
Chain of UniProt O14929 (O14929 whole entry, looked up): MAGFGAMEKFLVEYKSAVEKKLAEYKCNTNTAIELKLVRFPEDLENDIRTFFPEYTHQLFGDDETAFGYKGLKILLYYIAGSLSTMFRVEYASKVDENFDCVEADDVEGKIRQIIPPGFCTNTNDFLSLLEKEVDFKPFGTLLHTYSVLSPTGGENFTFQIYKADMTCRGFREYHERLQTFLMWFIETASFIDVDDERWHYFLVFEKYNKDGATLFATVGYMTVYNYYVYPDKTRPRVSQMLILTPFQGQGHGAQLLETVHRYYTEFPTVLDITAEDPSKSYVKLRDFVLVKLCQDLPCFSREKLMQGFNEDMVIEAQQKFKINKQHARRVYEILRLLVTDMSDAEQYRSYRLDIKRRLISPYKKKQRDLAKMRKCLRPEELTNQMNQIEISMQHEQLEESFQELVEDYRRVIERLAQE
Chain of UniProt P29084 (P29084 whole entry, looked up): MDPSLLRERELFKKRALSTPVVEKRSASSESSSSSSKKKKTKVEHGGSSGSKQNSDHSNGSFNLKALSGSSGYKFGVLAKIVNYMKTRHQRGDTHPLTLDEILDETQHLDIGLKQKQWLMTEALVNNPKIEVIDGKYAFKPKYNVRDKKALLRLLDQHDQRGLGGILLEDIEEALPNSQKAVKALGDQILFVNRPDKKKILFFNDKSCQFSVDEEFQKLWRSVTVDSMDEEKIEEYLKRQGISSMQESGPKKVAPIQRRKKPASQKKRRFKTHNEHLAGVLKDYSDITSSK
Chain of UniProt P55084 (P55084 whole entry, looked up): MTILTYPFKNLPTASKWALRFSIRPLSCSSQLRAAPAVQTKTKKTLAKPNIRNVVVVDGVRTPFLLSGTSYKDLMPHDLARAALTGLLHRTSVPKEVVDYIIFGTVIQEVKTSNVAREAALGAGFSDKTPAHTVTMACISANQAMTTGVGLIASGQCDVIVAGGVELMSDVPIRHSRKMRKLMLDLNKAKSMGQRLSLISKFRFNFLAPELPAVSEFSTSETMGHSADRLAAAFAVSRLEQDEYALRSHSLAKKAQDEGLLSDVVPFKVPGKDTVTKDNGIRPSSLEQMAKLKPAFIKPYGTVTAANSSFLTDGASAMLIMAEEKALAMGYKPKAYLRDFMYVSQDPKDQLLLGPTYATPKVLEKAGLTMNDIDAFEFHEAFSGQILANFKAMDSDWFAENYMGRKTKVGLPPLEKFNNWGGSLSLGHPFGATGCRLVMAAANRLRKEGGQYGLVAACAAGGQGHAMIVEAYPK
Chain of UniProt Q14C86 (Q14C86 whole entry, looked up): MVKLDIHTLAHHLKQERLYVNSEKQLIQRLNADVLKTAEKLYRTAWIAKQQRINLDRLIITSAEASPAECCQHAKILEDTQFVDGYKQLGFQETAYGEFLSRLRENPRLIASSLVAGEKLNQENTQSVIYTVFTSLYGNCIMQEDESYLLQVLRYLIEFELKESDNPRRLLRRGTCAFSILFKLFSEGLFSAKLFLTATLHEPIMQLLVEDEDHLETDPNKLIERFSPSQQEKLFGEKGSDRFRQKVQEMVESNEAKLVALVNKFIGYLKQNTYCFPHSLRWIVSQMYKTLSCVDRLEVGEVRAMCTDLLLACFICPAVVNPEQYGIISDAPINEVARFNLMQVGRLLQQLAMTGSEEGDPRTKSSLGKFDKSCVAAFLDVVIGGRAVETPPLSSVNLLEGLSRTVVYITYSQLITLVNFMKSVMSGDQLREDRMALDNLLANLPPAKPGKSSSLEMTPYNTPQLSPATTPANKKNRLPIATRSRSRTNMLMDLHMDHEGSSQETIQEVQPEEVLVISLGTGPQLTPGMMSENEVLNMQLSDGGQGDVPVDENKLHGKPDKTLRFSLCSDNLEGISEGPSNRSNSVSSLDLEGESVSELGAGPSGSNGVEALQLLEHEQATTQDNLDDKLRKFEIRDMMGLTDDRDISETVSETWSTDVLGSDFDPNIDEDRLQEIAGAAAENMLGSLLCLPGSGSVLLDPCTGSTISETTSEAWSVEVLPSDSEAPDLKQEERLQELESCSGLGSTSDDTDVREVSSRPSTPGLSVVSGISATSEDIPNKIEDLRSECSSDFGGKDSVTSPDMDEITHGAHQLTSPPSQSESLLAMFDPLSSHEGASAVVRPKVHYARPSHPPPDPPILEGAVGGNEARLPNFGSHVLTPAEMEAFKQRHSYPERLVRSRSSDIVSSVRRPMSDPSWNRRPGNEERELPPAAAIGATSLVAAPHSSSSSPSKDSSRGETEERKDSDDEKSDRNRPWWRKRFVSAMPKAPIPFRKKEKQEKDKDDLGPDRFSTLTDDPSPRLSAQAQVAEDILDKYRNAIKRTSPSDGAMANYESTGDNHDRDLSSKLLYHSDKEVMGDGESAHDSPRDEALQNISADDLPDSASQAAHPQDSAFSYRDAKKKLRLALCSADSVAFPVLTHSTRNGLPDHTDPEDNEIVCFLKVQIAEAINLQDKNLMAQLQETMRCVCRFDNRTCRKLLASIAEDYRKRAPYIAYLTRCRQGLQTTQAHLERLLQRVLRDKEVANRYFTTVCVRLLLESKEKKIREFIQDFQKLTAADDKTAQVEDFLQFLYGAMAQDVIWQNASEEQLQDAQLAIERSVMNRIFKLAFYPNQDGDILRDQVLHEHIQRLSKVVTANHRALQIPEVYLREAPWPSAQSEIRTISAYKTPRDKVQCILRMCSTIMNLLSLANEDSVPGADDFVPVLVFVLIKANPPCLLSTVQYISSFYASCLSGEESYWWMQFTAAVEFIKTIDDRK
Chain of UniProt Q02790 (Q02790 whole entry, looked up): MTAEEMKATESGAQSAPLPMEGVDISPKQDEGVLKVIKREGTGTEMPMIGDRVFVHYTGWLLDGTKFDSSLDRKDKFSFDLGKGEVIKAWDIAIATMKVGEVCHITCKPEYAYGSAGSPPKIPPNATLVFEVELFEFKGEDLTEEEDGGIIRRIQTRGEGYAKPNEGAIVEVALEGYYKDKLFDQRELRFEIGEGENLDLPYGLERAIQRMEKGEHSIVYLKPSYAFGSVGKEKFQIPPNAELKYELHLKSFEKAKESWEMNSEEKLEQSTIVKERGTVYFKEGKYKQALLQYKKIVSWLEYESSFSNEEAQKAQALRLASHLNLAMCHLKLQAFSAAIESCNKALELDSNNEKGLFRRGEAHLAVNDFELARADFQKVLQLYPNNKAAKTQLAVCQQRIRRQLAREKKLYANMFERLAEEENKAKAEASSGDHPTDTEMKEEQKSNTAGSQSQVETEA
Chain of UniProt P15976 (P15976 whole entry, looked up): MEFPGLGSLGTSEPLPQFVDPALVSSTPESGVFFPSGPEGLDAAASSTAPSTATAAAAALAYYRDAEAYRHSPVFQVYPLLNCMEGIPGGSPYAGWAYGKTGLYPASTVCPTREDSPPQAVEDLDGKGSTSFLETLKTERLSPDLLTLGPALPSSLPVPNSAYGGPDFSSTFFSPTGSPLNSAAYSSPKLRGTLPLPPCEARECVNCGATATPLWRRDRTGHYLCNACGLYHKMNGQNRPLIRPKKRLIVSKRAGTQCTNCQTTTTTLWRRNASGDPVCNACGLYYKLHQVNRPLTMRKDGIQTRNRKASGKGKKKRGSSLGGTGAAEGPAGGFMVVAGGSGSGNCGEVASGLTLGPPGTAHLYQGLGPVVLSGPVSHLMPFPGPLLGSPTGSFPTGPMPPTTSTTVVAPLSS
Chain of UniProt Q92522 (Q92522 whole entry, looked up): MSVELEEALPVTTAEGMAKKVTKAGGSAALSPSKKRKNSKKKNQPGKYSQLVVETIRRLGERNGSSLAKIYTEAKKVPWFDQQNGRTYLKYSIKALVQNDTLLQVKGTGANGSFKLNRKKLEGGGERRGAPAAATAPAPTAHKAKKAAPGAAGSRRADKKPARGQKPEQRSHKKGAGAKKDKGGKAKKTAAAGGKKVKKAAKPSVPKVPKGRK

Row | Target | log2 fold change [1] | log2 fold change (volasertib) | log2 fold change [2] | log2 fold change (epoxomicin) | log2 fold change [3] | log2 fold change [4] | log2 fold change [5] | log2 fold change (rosiglitazone) | log2 fold change [6] | log2 fold change [7] | log2 fold change (saracatinib) | log2 fold change (sotrastaurin) | log2 fold change (alvocidib) | log2 fold change (Tubastatin A) | log2 fold change [8] | log2 fold change (defactinib) | log2 fold change (rucaparib) | log2 fold change [9] | log2 fold change (encorafenib) | log2 fold change [10]
1 | FKBP3 (UniProt Q00688) | 0.006 | 0.075 | 0.03 | 0.037 | 0 | -0.001 | 0.001 | -0.002 | -0.065 | 0.015 | -0.006 | 0 | -0.004 | 0.017 | 0 | -0.024 | -0.052 | 0.01 | 0.012 | 0.033
2 | GTF2E2 (UniProt P29084) | -0.11 | -0.265 (active) | 0.105 | 0.099 | -0.036 | 0.001 | 0.069 | 0.017 | 0.027 | -0.103 | -0.103 | -0.163 | -0.023 | 0.054 | 0.056 | -0.085 | 0.03 | 0.025 | 0.145 | -0.035
3 | FKBP4 (UniProt Q02790) | -0.066 | -0.136 | 0.07 | 0.033 | -0.01 | -0.051 | 0.019 | 0.042 | -0.04 | -0.119 | -0.048 | -0.022 | -0.092 | -0.009 | 0.032 | -0.055 | 0.016 | 0.05 | 0.026 | -0.036
4 | GATA1 (UniProt P15976) | 0.134 | 0.076 | -0.036 | 0.152 | -0.026 | 0.04 | -0.084 | -0.021 | 0.046 | 0.119 | 0.097 | -0.042 | 0.128 | -0.049 | 0.104 | 0.088 | 0.086 | -0.014 | 0.054 | 0
5 | HADHB (UniProt P55084) | 0.082 | 0.462 | 0.123 | 0.05 | 0.161 | -0.223 | 0.015 | -0.039 | -0.058 | -0.223 | -0.111 | 0.011 | -0.283 | 0.027 | 0.064 | -0.18 | 0.131 | 0.62 (active) | 0.001 | -0.223
6 | GAPVD1 isoform 6 (UniProt Q14C86) | -0.12 | -0.585 (active) | 0.034 | -0.015 | -0.061 | -0.016 | 0.038 | 0.034 | 0.083 | -0.197 | -0.04 | -0.158 | -0.063 | -0.009 | -0.007 | -0.07 | 0.103 | 0.032 | 0.125 | -0.043
7 | HAT1 (UniProt O14929) | -0.185 | -0.313 (active) | 0.02 | 0.035 | 0.014 | -0.057 | -0.007 | 0.049 | -0.081 | 0.026 | 0.047 | -0.058 | -0.209 | 0.036 | 0.05 | -0.139 | -0.066 | -0.061 | 0.064 | -0.017
8 | H1FX (UniProt Q92522) | 0.166 | 0.415 | -0.003 | -0.201 | -0.026 | 0.041 | -0.115 | -0.156 | 0.287 | 0.129 | -0.054 | -0.237 | 0.381 | 0.093 | 0.041 | 0.336 | 0.219 | 0.102 | 0.121 | 0.013

— the supplement of paper PMC10849652
